Data on 41 compounds can be found in PubChem BioAssay AID2315 (National Center for Advancing Translational Sciences (NCATS), 2010).

What is called inhibition is the change of the read-out against control, counted positive when it falls.

About 27,000 (9.3%) of roughly 290,000 compounds were called active. No stated cut-off is given here; in the data, active means inhibition mostly above about 28% (no sharp cut-off); inactive means mostly below about 43%. Many of the other results were omitted from the sample, so actives are more common in it than they were.

This test in a line: A qHTS for Small Molecule Inhibitors of Shiga Toxin. Further: 0% is about no effect. Particulars: Vero cells, Shiga toxin protein synthesis inhibition reporter; at 38.7 µM, stronger effect = higher value. Background: In qHTS, concentration-response curves come from the screen itself.
On to `Cc1ccc(-c2nnc(SC(C)C#N)n2N)cc1` (stereo unspecified), for which the inhibition was 12.2% (inactive).

With `CCN(C(=O)Cc1c(C(=O)O)n(CC)c2ccccc12)c1ccccc1C`, the inhibition was 1.61% (inactive). To `CC(=O)Nc1ccc(NC(=O)C2CCCN2S(=O)(=O)c2cccc(C(F)(F)F)c2)cc1` (stereo unspecified) belongs -1.36% (inactive).

As to `CC1CCCC(NC(=O)c2cccc(N3CCCC3=O)c2)C1C` (stereo unspecified), the inhibition is 87.5% (active). Turning to `O=C(CCCN1CCc2[nH]c3ccc(F)cc3c2C1)c1ccc(F)cc1`, the inhibition was -5.56% (inactive).

`COc1cccc(NC(=O)CN2CCN(CC(=O)Nc3ccccc3Cl)CC2)c1`: the inhibition is -8.02% (inactive).

Take `Cc1ccc(-n2c(C)cc(/C=C(\C#N)C(=O)NCC3CCCO3)c2C)cc1` (stereo unspecified): the inhibition is 108% (active). As to `COc1ccc(C2Nc3ccccc3C(=O)N2Cc2ccccc2)cc1Cn1nnc2ccccc21` (stereo unspecified), the inhibition was -22.2% (inactive).

With `COc1cc(S(=O)(=O)Nc2ncn[nH]2)ccc1Cl`, the inhibition was -3.71% (inactive). To `CCn1c(SCc2ccccc2)nc2cc(OC)c(OC)cc2c1=O` belongs -6.05% (inactive); to `COc1ccc(NS(=O)(=O)c2cc(C(=O)Nc3ccccc3C(=O)O)ccc2C)cc1`, -9.69% (inactive).

As for `COc1ccc(CNc2cc(C)cc(C)c2)cc1OC`, the inhibition was -14.7% (inactive).

In the case of `O=C(Nc1ccc2c(c1)OCCO2)c1ccncc1`, the inhibition is 117% (active). To `Cc1cc(C)cc(NC(=O)NCc2ccccn2)c1` belongs -1.91% (inactive).

As to `CCC(O)C1CCN(Cc2cn(-c3ccc(OC)cc3)nc2-c2cccc(F)c2)CC1` (stereo unspecified), the inhibition is 50.9% (inactive). The result for `O=C(Nc1nnc(SCc2ccccc2)s1)c1ccco1` reads 55.6% (inactive).

Regarding `COc1ccc(CCN2C(=O)C(C)=C(C)C2=O)cc1OC`, the inhibition was 17.7% (inactive).

Take `COCCc1nn2c(=O)cc(COC(=O)c3cc(OC)c(OC)c(OC)c3)nc2s1`: the inhibition is -8.18% (inactive). The result for `O=C(NC(=S)NC1CCCCC1)c1ccc(Cl)cc1` reads -12.4% (inactive); that for `CCOc1ccc2cc(C#N)c(SCC(=O)OC)nc2c1`, 135% (active); that for `O=C(c1ccc(F)cc1)n1c(=S)nc2ccccn21`, 82.6% (active). For the compound `O=C(Nc1ccccc1)/C(=C\c1ccco1)NC(=O)c1ccco1`, the inhibition was 14.3% (inactive).

For `CCN(CC)CCCSc1nc2ccccc2s1`, the inhibition was 47.9% (inactive). To `COC(=O)[C@H](Cc1ccccc1)NC(=O)[C@@H]1C[C@H]1[C@@H](NC(=O)OCc1ccccc1)c1ccccc1` belongs -13% (inactive); to `CC1CCCC(NC(=O)CN2CCN(Cc3ccc(Cl)cc3)C2=O)C1C` (stereo unspecified), -12.5% (inactive); to `COc1ccc(-n2nnnc2SCC(=O)Nc2ccccc2)cc1`, -15.5% (inactive). To `CC(C)[C@@H](NC(=O)OC(C)(C)C)C(=O)NCC1CCC(C(=O)N[C@@H](Cc2ccccc2)C(=O)O)CC1` (stereo partly specified) belongs 2.35% (inactive); to `CC(C)(C)c1cc[n+](-c2[nH]c(=O)sc2/C=N/N=C(\[O-])c2ccccc2)cc1`, 25.8% (inactive); to `COc1ccc(NC(=O)CN2C(=O)CSc3ccc(S(=O)(=O)N4CCC(C)CC4)cc32)cc1`, 1.63% (inactive). In the case of `CCOc1ccc2nc(/N=C/c3nc(-c4ccccc4)oc3O)sc2c1`, the inhibition was -1.97% (inactive). `CCCCNC(=O)c1ccccc1NC(=O)C1=C(C)OCCS1`: the inhibition is 1.7% (inactive). The result for `Cc1ccc(Nc2nc(N3CCOCC3)nc(N3CCOCC3)n2)cc1Cl` reads 5.42% (inactive); that for `CCOC(=O)C1(Cc2ccccc2C)CCCN(C(=O)CCc2c(C)noc2C)C1` (stereo unspecified), 15.6% (inactive).

For `CC1(C)Cc2c(sc(NC(=O)C(=O)NCC3CCCO3)c2C(=O)O)CO1` (stereo unspecified), the inhibition is -2.38% (inactive). `Cc1ccc(C)c(C(C)NC(=O)C2CCCO2)c1` (stereo unspecified): the inhibition was -10.5% (inactive). With `Cc1ccc(NC(=O)Nc2ccc3oc(C)nc3c2)cc1`, the inhibition was 144% (active).

Consider `CCNC(=O)Nc1ccc(S(=O)(=O)Nc2cnc(C)nc2C)cc1`, for which the inhibition is -5.43% (inactive). To `Cc1cnc(C(=O)OCc2c(C)cc(C(C)(C)C)cc2C)cn1` belongs -2.67% (inactive). To `CC(=O)N1c2ccc(S(=O)(=O)N3CCC(C(=O)N4CCN(c5ccccc5)CC4)CC3)cc2CC1C` (stereo unspecified) belongs -2.12% (inactive); to `COc1ccccc1CN1CCN(C(c2ccccc2)c2ccccc2)CC1`, -13% (inactive).

Turning to `C/C(=N\NC(=O)c1ccc2ccccc2c1)c1cccnc1`, the inhibition was 43.1% (inactive).
